Measurements: PubChem BioAssay (Tox21)
Unmarked numbers belong to inactive results. Results filed as inconclusive are left out. Where a call stands in place of a potency, no number is given. Calls of active or inactive are those of the source. Unless noted, calls come from the whole dose curve.

How the values were obtained:
[1] = Nuclear factor erythroid 2-related factor 2/antioxidant responsive element (Nrf2/ARE) small molecule agonists: luciferase reporter gene qHTS assay in human keratinocytes (AID 1919969); note: nearly all actives have a fitted effect of over 35% in size; note: potency is the fitted concentration of half-maximal effect
[2] = biological target: KiSS-1 receptor (Homo sapiens) (UniProt Q969F8); test: Human kisspeptin (KISS1R) small molecule agonists, calcium flux assay in KISS1R-HEK293 cells (AID 1920064; active = well fitted activation curve with a large enough effect in the repeat runs)
Chain of KiSS-1 receptor (Homo sapiens) (Q969F8 whole entry, looked up): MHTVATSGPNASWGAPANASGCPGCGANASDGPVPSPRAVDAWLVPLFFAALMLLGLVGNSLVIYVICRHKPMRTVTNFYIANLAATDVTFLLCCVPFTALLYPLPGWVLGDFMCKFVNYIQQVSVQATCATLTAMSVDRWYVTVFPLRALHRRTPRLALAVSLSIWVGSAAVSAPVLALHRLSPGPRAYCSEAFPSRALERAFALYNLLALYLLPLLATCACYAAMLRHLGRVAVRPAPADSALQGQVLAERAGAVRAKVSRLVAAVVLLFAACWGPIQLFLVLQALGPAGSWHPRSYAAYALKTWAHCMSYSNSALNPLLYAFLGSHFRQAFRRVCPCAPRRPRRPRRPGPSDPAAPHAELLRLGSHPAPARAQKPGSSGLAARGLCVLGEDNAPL
Outline: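 Cell line: HEK293, stable human KISS1R. Dye loading 1 h at 37 C after 18 h culture. Read: kinetic fluorescence, 480/540 nm, 3 min at 1 s intervals.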

[3] = G protein-coupled receptor (GPCR) small molecule agonists, calcium flux assay: HEK293 wild type cell line counter screen (AID 1920065)
Outline: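 Tox21 10K compounds, 15 concentrations each in triplicate, pin-transferred in DMSO onto dye-loaded cells; kinetic read at 480/540 nm for 3 min, 1 s intervals.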

[4] = p53 small molecule agonists, cell-based qHTS assay with human liver microsomes (AID 1963577);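 note: p53 response element beta-lactamase reporter cells with liver microsomes plus NADPH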
Outline: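 HLM-supplemented p53RE-bla reporter assay: 16 h compound exposure at 37 C, microsomes and NADPH each 0.5 mg/mL final, read by fluorescence intensity.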

[5] = p53 small molecule agonists, cell-based qHTS assay with rat liver microsomes (AID 1963578)
Outline: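 Quantitative HTS of the Tox21 10K library: p53RE-bla cells, rat liver microsomes plus NADPH at 0.5 mg/mL final each, 16 h at 37 C, beta-lactamase fluorescence detection.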

[6] = p53 small molecule agonists, cell-based qHTS assay with rat liver microsomes: qHTS cell viability counter screen (AID 1963580); note: nearly all actives have a fitted effect of over 45% in size
Outline: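 After the beta-lactamase ratio was read, CellTiter-Glo was added to the same wells and luminescence measured at 30 min; cells had been treated 16 h at 37 C with compounds, rat liver microsomes and NADPH (0.5 mg/mL final each).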

[7] = p53 small molecule agonists, cell-based qHTS assay: qHTS cell viability counter screen (AID 1963581); note: nearly all actives have a fitted effect of over 45% in size
Outline: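 ATP content measured by luminescence in HCT-116 p53RE-bla cells treated 16 h at 37 C, same wells as the reporter screen.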

[8] = p53 small molecule agonists, cell-based qHTS assay (AID 1963582; active = well fitted activation curve with a large enough effect in the signal ratio in the repeat runs, not every such curve was filed as active; the % refers to the signal ratio)
Outline: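 16 h compound exposure (37 C) of p53 response element–bla cells, preceded by 5 h recovery at 37 C/5% CO2; read-out via LiveBLAzer B/G FRET substrate, 2 h RT, fluorescence intensity.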

[9] = biological target: 5-hydroxytryptamine receptor 2A (Homo sapiens) (UniProt P28223); test: 5-hydroxytryptamine receptor 2A (HTR2A) small molecule antagonists, cell-based qHTS assay (AID 1963586); note: nearly all actives have a fitted effect of over 45% in size; note: potency is the fitted concentration of half-maximal effect
Chain of 5-hydroxytryptamine receptor 2A (Homo sapiens) (P28223 whole entry, looked up): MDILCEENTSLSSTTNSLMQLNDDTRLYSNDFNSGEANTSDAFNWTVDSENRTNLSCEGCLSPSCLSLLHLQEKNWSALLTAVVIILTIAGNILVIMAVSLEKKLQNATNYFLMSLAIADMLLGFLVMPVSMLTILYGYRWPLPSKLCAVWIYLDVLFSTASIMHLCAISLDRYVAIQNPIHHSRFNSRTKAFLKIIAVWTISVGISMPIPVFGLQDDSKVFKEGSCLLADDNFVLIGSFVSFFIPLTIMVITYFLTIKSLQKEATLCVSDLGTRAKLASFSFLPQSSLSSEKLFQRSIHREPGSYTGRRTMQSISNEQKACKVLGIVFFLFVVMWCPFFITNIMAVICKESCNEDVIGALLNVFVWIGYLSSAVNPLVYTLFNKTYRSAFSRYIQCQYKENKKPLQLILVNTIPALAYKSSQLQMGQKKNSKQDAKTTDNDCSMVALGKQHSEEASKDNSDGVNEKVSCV
Outline: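 CHO cells stably expressing human HTR2A were plated for 18 h at 37 C, then loaded with calcium dye for 1 h. Compounds were preincubated 5 min at room temperature before DOI (4 nM solution) was added. Kinetic fluorescence was read for 3 min.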

[10] = biological target: Muscarinic acetylcholine receptor M1 (Homo sapiens) (UniProt P11229); test: Cholinergic receptor muscarinic 1 (CHRM1) small molecule antagonists, cell-based qHTS assay (AID 1963588); note: nearly all actives have a fitted effect of over 40% in size; note: potency is the fitted concentration of half-maximal effect
Chain of Muscarinic acetylcholine receptor M1 (Homo sapiens) (P11229 whole entry, looked up): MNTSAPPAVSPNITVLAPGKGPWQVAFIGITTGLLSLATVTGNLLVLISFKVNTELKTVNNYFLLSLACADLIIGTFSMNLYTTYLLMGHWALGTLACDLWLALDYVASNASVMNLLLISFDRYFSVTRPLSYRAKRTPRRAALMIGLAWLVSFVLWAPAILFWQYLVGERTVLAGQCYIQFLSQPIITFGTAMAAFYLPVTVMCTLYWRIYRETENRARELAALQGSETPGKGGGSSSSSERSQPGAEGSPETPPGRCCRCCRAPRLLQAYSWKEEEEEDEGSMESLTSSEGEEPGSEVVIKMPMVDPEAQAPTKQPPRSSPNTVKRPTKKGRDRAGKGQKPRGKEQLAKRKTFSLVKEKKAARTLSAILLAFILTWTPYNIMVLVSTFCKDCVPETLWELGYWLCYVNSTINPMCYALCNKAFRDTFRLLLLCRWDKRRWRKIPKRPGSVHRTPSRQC
Outline: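 Compounds were tested at 15 concentrations in three independent runs. Dye-loaded CHRM1-CHO cells were exposed 5 min at room temperature before stimulation by acetylcholine added at 50nM. Intracellular calcium was read kinetically on FDSS for 3 min.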

[11] = biological target: Muscarinic acetylcholine receptor M1 (Homo sapiens) (UniProt P11229); test: Cholinergic receptor muscarinic 1 (CHRM1) small molecule agonists, cell-based qHTS assay (AID 1963589); note: nearly all actives have a fitted effect of over 35% in size
Outline: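 Homogeneous fluorescence calcium flux, agonist mode. Human M1-expressing CHO cells; compound dosed at 15 concentrations, three independent runs; signal sampled every 1 sec.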

[12] = cAMP Responsive Elements (CRE) small molecule antagonists, cell-based qHTS assay (AID 1963591; active = well fitted inhibition curve with a large enough effect in the signal ratio in the repeat runs, not every such curve was filed as active; the % refers to the signal ratio; note: potency is the fitted concentration of half-maximal effect)
Outline: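 First, CRE-bla HEK293T cells settled 18 h at 37 C. Next, compound and 0.25 uM final NKH477 were applied for 3 h. Last, LiveBLAzer B/G substrate was loaded for 2 h at room temperature.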

[13] = biological target: Beta-2 adrenergic receptor (Homo sapiens) (UniProt P07550); test: Adrenergic beta2 receptor (ADRB2) small molecule antagonists, cell-based qHTS assay (AID 1963592); note: series mostly up to about 92 µM; nearly all actives have a fitted effect of over 50% in size
Chain of Beta-2 adrenergic receptor (Homo sapiens) (P07550 whole entry, looked up): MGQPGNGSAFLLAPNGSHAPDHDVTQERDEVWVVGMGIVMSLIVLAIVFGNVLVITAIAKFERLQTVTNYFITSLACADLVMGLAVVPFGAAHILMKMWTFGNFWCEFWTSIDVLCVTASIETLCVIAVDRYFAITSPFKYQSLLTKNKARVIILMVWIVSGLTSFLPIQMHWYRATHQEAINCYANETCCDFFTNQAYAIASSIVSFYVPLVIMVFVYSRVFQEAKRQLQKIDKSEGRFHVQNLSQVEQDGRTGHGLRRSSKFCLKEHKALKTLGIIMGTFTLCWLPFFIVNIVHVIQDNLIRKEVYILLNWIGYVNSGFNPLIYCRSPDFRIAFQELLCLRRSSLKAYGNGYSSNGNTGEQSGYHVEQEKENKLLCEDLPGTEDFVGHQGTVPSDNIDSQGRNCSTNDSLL
Outline: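 Assay format: CHO-ADRB2 cells, 18-20hr seeding at 37C/5% CO2, then compound plus 1nM isoproterenol agonist mix for 0.5hr RT. Homogeneous time-resolved fluorescence cAMP detection after 1hr, expressed as 665/615 nm ratio.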

[14] = biological target: D(2) dopamine receptor (Homo sapiens) (UniProt P14416); test: Dopamine D2 receptor (DRD2) small molecule agonists, cell-based qHTS assay (AID 1963594); note: nearly all actives have a fitted effect of over 35% in size
Chain of D(2) dopamine receptor (Homo sapiens) (P14416 whole entry, looked up): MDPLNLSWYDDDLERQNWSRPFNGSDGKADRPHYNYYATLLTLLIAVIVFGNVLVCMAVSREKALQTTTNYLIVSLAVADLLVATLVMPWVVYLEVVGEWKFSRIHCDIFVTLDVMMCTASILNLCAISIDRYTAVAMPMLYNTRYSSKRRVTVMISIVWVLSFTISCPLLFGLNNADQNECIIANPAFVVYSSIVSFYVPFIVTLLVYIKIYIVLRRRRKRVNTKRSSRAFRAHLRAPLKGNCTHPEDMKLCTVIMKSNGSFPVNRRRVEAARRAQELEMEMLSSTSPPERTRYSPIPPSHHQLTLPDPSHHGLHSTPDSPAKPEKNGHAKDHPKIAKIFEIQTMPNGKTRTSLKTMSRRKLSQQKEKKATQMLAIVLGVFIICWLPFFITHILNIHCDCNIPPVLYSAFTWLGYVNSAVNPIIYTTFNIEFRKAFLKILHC
Outline: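 HEK293 cells stably expressing human DRD2, pre-treated with PDE inhibitor Ro20-1724 (0.1 mM final) and compound 10 min at room temperature, then stimulated with NKH477 (200nM […]) for 30 min. cAMP read by HTRF (665/620 nm).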

[15] = p53 small molecule agonists, cell-based qHTS assay with human liver microsomes: qHTS cell viability counter screen (AID 1963579); note: nearly all actives have a fitted effect of over 45% in size; note: potency is the fitted concentration of half-maximal effect
Outline: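 Viability of p53RE-bla cells is measured as CellTiter-Glo luminescence following a 16 h, 37 C incubation with compound, liver microsomes from human donors and NADPH.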

[16] = cAMP Responsive Elements (CRE) small molecule agonists, cell-based qHTS assay (AID 1963590)
Outline: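 HEK 293T cells stably bearing CRE-bla were plated at 2,000 cells per well and rested 18 h. Compounds, positive controls or DMSO were added for 3 h at 37 C. LiveBLAzer B/G substrate was then loaded for 2 h at room temperature.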

[17] = biological target: D(2) dopamine receptor (Homo sapiens) (UniProt P14416); test: Dopamine D2 receptor (DRD2) small molecule antagonists, cell-based qHTS assay (AID 1963595; active = well fitted inhibition curve with a large enough effect in the signal ratio in the repeat runs, with a control signal flat; the % refers to the signal ratio; note: potency is the fitted concentration of half-maximal effect)
Outline: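 Human DRD2 antagonist qHTS measuring cAMP by HTRF. The cells are exposed to compound for 10 min, then to NKH477 (200 nM) and quinpirole (12 nM) for 30 min at RT, with Ro20-1724 (0.1 mM) present throughout.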

[18] = biological target: 5-hydroxytryptamine receptor 2A (Homo sapiens) (UniProt P28223); test: 5-hydroxytryptamine receptor 2A (HTR2A) small molecule agonists, cell-based qHTS assay (AID 1963587); note: nearly all actives have a fitted effect of over 30% in size; note: potency is the fitted concentration of half-maximal effect
Outline: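 CHO cells stably expressing human HTR2A, plated 18 h, loaded with calcium dye 1 h at 37 C. Agonist mode: compounds added and intracellular calcium fluorescence recorded kinetically for 2 min at 1 sec intervals.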

[19] = biological target: Beta-2 adrenergic receptor (Homo sapiens) (UniProt P07550); test: Adrenergic beta2 receptor (ADRB2) small molecule agonists, cell-based qHTS assay (AID 1963593);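 note: CHO cells stably overexpressing human ADRB2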
Outline: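 CHO cells stably over-expressing ADRB2 were plated overnight at 37C, then dosed with compounds plus a stimulation mix containing 100uM IBMX and 25uM Ro-20-1724 for 0.5hr at room temperature. cAMP was measured by HTRF competition, 1hr.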

SMILES	Potency [1]	Potency [2]	Potency [3]	Potency [4]	Potency [5]	Potency [6]	Potency [7]	Potency [8]	Potency [9]	Potency [10]	Potency [11]	Potency [12]	Potency [13]	Potency [14]	Potency [15]	Potency [16]	Potency [17]	Potency [18]	Potency [19]
CCCCCCCCCCCCCOS(=O)(=O)O	inactive	inactive	inactive	inactive	inactive	inactive	inactive	inactive	42.1 µM (active)	inactive	inactive	inactive	inactive	inactive	–	–	–	–	–
Nc1ccc([N+](=O)[O-])c(N)c1	inactive	inactive	inactive	inactive	inactive	–	inactive	–	inactive	inactive	inactive	inactive	inactive	inactive	inactive	inactive	inactive	–	–
CCc1ccc(O)c(C(C)(C)C)c1	inactive	inactive	inactive	–	inactive	–	inactive	inactive	–	37.5 µM (active)	inactive	–	inactive	inactive	inactive	–	–	49 µM (active)	–
OCCN1CCN(CCCN2c3ccccc3Sc3ccc(Cl)cc32)CC1	inactive	inactive	inactive	–	inactive	inactive	inactive	–	–	–	–	–	–	inactive	inactive	–	0.0266 µM (active)	–	–
CN1CCCN(C(c2ccccc2)c2ccc(Cl)cc2)CC1 (configuration not stated)	inactive	–	inactive	inactive	inactive	inactive	–	–	–	0.0231 µM (active)	inactive	inactive	–	inactive	inactive	inactive	26.6 µM (active)	inactive	inactive
C1CCC(C(CC2CCCCN2)C2CCCCC2)CC1 (configuration not stated)	inactive	inactive	inactive	inactive	inactive	inactive	–	inactive	–	–	–	29.8 µM (active)	–	inactive	inactive	–	–	–	–
Oc1ccc(-c2ccccc2)c(Cl)c1	54.5 µM (active)	inactive	inactive	inactive	inactive	inactive	inactive	inactive	26.5 µM (active)	inactive	inactive	–	inactive	inactive	–	–	inactive	–	inactive
CCCCN(CCCC)C(=S)SSC(=S)N(CCCC)CCCC	1.52 µM (active)	–	inactive	inactive	inactive	–	inactive	inactive	inactive	inactive	inactive	inactive	inactive	inactive	inactive	inactive	inactive	inactive	–
CCOC(=O)[C@H](CCc1ccccc1)N[C@H]1CCc2ccccc2N(CC(=O)O)C1=O	inactive	inactive	inactive	–	–	inactive	inactive	–	–	–	–	–	–	–	inactive	–	inactive	–	–
O=C(OCC(COC(=O)c1cccnc1)(COC(=O)c1cccnc1)COC(=O)c1cccnc1)c1cccnc1	inactive	inactive	inactive	–	–	inactive	inactive	–	inactive	inactive	inactive	–	inactive	inactive	inactive	inactive	inactive	–	inactive
CSCC[C@H](NC(=O)[C@H](Cc1c[nH]c2ccccc12)NC(=O)CCNC(=O)OC(C)(C)C)C(=O)N[C@@H](CC(=O)O)C(=O)N[C@@H](Cc1ccccc1)C(N)=O	inactive	inactive	inactive	–	–	inactive	inactive	–	–	–	–	inactive	inactive	inactive	inactive	inactive	inactive	–	–
CC(=O)[C@]1(O)Cc2c(O)c3c(c(O)c2[C@@H](O[C@H]2C[C@H](N)[C@H](O)[C@H](C)O2)C1)C(=O)c1ccccc1C3=O	2.66 µM (active)	inactive	inactive	–	–	–	inactive	–	–	–	–	–	–	–	–	inactive	–	–	–
CCN(CC)CCOC(=O)C1(C2CCCCC2)CCCCC1	inactive	inactive	inactive	–	–	inactive	–	–	–	–	–	–	inactive	–	inactive	–	–	–	–
O=C1C=CC(=O)N1c1ccccc1	15.4 µM (active)	inactive	inactive	–	inactive	–	–	–	inactive	inactive	–	–	–	–	20.4 µM (active)	–	13.7 µM (active)	24.5 µM (active)	–
